We go through 32 molecules from ChEMBL document CHEMBL3433997, “St. Jude Leishmania screening dataset” (2016).

Holding throughout (assay type): functional
Assay [1] concerns the target Solute carrier family 2, facilitated glucose transporter member 1 (Homo sapiens) (UniProt P11166). The experiment in a line: ST_JUDE_LEISH: Cytotoxicity at 2uM final concentration against transgenic Leishmania Mexicana promastigotes LmGLUT1 that are glucose transport deficient and complemented with the human glucose transporter GLUT1. Activity is measured by DNA content using SYBR green in vitro.

In assay [2] the target is Hexose transporter 1 (Plasmodium falciparum) (UniProt O97467). The assay is described as follows: ST_JUDE_LEISH: Cytotoxicity at 2uM final concentration against transgenic Leishmania Mexicana promastigotes LmPfHT that are glucose transport deficient and complemented with the Plasmodium falciparum hexose transporter. Activity is measured by DNA content using SYBR green in vitro.

In assay [3] the target is Glucose transporter (Leishmania mexicana) (UniProt O61059). The experiment in a line: ST_JUDE_LEISH: Cytotoxicity at 2uM final concentration against transgenic Leishmania Mexicana promastigotes LmGT2 that are glucose transport deficient and complemented with the L. Mexicana glucose transporter 2. Activity is measured by DNA content using SYBR green in vitro.

Sequence of Solute carrier family 2, facilitated glucose transporter member 1 (Homo sapiens) (P11166 whole entry): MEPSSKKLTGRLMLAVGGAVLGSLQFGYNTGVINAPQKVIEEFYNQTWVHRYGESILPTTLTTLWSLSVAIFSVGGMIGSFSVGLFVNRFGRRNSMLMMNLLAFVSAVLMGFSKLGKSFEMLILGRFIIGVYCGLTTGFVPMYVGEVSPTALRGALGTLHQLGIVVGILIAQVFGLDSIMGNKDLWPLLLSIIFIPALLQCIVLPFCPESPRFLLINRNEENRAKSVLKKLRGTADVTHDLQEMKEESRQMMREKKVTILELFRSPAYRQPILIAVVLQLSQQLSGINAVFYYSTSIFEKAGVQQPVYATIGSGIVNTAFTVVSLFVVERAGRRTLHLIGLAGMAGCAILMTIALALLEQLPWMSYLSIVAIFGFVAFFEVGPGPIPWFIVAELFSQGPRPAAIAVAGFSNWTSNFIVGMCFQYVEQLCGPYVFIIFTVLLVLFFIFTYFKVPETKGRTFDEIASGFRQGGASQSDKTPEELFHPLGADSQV

As to `COc1cccc(-c2cnc(N)c(-c3nc4ccc(F)cc4[nH]3)c2)c1`, the inhibition (commonly the drop in the measured response relative to a control, in per cent) in assay [1] amounted to 5.87%; in assay [2], 7.53%; in assay [3], 4.49%.

As to `Cc1cc(CN2CC[C@H](NC(=O)c3ccc(Cl)c(Cl)c3)C2)ccc1OCCN1CCNCC1`, the inhibition in assay [1] was -0.62%; in assay [2], 0.59%; in assay [3] it was 0.3%.

Take `NC(=O)C1CCN(Cc2ccc(-c3ccc(-c4nc5cc(C(F)(F)F)ccc5[nH]4)s3)cc2)CC1`: the figures for the inhibition in assay [1], in assay [2] and in assay [3] were 4.68%, 3.12% and 4.69%, respectively.

As for `Cc1cccc(NC(=O)c2ccc(C(=O)NC3CCN(CC4CCCCC4)CC3)cc2)c1`, the inhibition in assay [1] amounted to 4.08%; in assay [2], 7.67%; in assay [3], 4.8%.

Turning to `O=C(NCC1CCC(CNCCc2ccccc2)CC1)Nc1ccc(Cl)c(Cl)c1` (stereo unspecified), the inhibition is -0.7% in assay [1], -1.96% in assay [2] and -2.11% in assay [3].

Regarding `O=C(/C=C/c1ccc(I)cc1)NCCCCCN1CCC(c2c[nH]c3ccc(O)cc23)CC1`, the inhibition in assay [1] was found to be 1.49%; in assay [2], 1.64%; in assay [3] it was 1.49%.

`CCCCN(C(=O)c1ccccc1Cl)c1nnc(-c2ccccc2C)s1`: the inhibition in assay [1] is -1.28%; in assay [2], 0.39%; in assay [3] it was 0.03%.

Turning to `Cc1ccc(F)c(C(=O)Nc2cccc(-c3nn4ccccc4c3-c3ccnc(Nc4cccc(F)c4)n3)c2)c1F`, the inhibition in assay [1] was determined as 9.44%; in assay [2] it was 8.92%; in assay [3], 6.93%.

`c1cncc(CCNCc2ccc(-c3cccc(-c4nc5ccccc5[nH]4)c3)cc2)c1`: the inhibition in assay [1] is -0.73%; in assay [2], 0.67%; in assay [3], -0.38%.

Take `CC(C)(C)c1nn(-c2ccc(Cl)cc2)c2[nH]c(=O)c(CNCc3ccc4c(c3)OCO4)cc12`: the inhibition in assay [1] is 4.55%; in assay [2], 3.31%; in assay [3], 5.03%.

`CN1CCC(N2CCC(Oc3cccc(C(=O)NCCCC4CCCC4)c3)CC2)CC1`: the inhibition in assay [1] was determined as 10.9%; in assay [2], 10.4%; in assay [3], 10.3%.

`CN(C)c1ccc(-c2csc(C(=O)NC3CCCCN(Cc4ccc(C(C)(C)C)cc4)C3)c2)cc1` (stereo unspecified): the inhibition is -1.22% in assay [1], -0.61% in assay [2] and 1.96% in assay [3].

Regarding `c1ccc2c(Nc3ccc(Oc4ccc(Nc5c6ccccc6nc6ccccc56)cc4)cc3)c3ccccc3nc2c1`, the inhibition was 2.32% in assay [1], 0.88% in assay [2] and -1.82% in assay [3].

In the case of `O=C(NCCCCN1CCC(c2c[nH]c3ccc(-c4ccccc4)cc23)CC1)c1ccc(-c2ccccc2)cc1`, the inhibition amounted to 5.96% in assay [1], 4.21% in assay [2] and 5.24% in assay [3].

As to `Cc1cc(OCC(=O)Nc2ccc(-c3nc4ccccc4[nH]3)cc2)cc(C)c1Cl`, the inhibition in assay [1] is 0.45%; in assay [2] it was 2%; in assay [3], -0.9%.

With `N#Cc1ccccc1S(=O)(=O)N1CCCC(CNC(=O)[C@H](CC2CCCCC2)NC(=O)c2cc3ccccc3s2)C1` (stereo partly specified), the inhibition in assay [1] worked out at 1.08%; in assay [2], 2.15%; in assay [3], 0.55%.

Take `Cn1nc(-c2cccc(CN[C@@H]3CCc4ccc(O)cc43)c2)c2cnc(NCCCN3CCCC3)nc21`: the results for the inhibition in assay [1], in assay [2] and in assay [3] were 11.2%, 4.83% and 4.3%, respectively.

As to `N#CC1(c2ccccc2)CCN(c2nc(NCCCN3CCCC3=O)nc(N3CCCC4CCCCC43)n2)CC1` (stereo unspecified), the inhibition is 2.11% in assay [1], 2.3% in assay [2] and -0.55% in assay [3].

On to `Nc1nccc2ccc(-c3ccc(NC(=O)Nc4cc(C(F)(F)F)ccc4F)cc3)cc12`, for which the inhibition in assay [1] is 0.91%; in assay [2], 4.94%; in assay [3] it was -0.4%.

As to `CCOc1ccc(C(=O)Nc2cc(Cl)ccc2O)cc1Cl`, the inhibition in assay [1] was -1.03%; in assay [2], 0.11%; in assay [3], -1.5%.

For the molecule `NCC1CCCN1Cc1ccc(-c2cccc(-c3nc4cc(F)ccc4[nH]3)c2)cc1` (stereo unspecified), the inhibition is 3.25% in assay [1], 1.31% in assay [2] and 1.35% in assay [3].

On to `CCN(CC)CCN(Cc1ccc(-c2ccc(Cl)cc2)cc1)C(=O)Cn1c(CCc2cccc(F)c2F)nc(=O)c2ccccc21`, for which the inhibition in assay [1] was -2.54%; in assay [2], -2.71%; in assay [3] it was -1.69%.

As to `O=C(Nc1ccc(OC2CCN(Cc3ccc(F)cc3)C2)cc1)c1ccco1` (stereo unspecified), the inhibition in assay [1] worked out at 2.22%; in assay [2], 2.86%; in assay [3], 3.15%.

On to `CCCNC(=O)C1CCN(C(c2ccc(Cl)cc2)c2ccc(Cl)cc2)CC1`, for which the inhibition in assay [1] was -0.62%; in assay [2], 2.95%; in assay [3], 0.49%.

Take `O=[N+]([O-])c1cccc(S(=O)(=O)N2CCN(CC(O)COc3ccc(-c4ccccc4)cc3)CC2)c1` (stereo unspecified): the inhibition in assay [1] came out at 1.04%; in assay [2], 1.75%; in assay [3], 4.46%.

Regarding `COc1ccccc1-c1ccc2nnc(SCC(=O)Nc3ccc4c(c3)OCCO4)n2n1`, the inhibition in assay [1] is 4.56%; in assay [2] it was 4.26%; in assay [3], 3.67%.

Take `O=c1c2ccccc2[nH]c2nc3ccccc3c(Nc3ccccc3)c12`: the inhibition in assay [1] turned out to be 10.2%; in assay [2], 12.5%; in assay [3], 8.59%.

Take `Cc1cc(N)nc2ccc(-c3ccc(CCN)cc3)cc12`: the values for the inhibition in assay [1], in assay [2] and in assay [3] were 2.07%, 3.64% and 0.96%, respectively.

`Oc1ccc(CCNc2nc(NCc3ccccc3Oc3ccc(C(F)(F)F)cc3)nc(N3CCNCC3)n2)cc1`: the inhibition in assay [1] was -0.98%; in assay [2], -1.74%; in assay [3], -2.4%.

In the case of `Cn1cncc1C(=O)Nc1cccc(-c2ccc(-c3nc4cc(C(F)(F)F)ccc4[nH]3)cc2)c1`, the inhibition in assay [1] was determined as 9.17%; in assay [2], 6.73%; in assay [3], 5.1%.

Take `CC(C)(C)c1ccc(Cc2cccc3nc(N)nc(N)c23)cc1`: the inhibition was found to be 21% in assay [1], 16.4% in assay [2] and 11.4% in assay [3].

Regarding `Cc1nc(-c2cccc(C(=O)Nc3cnc4ccccc4c3)c2)no1`, the inhibition in assay [1] was 5.51%; in assay [2] it was 3.53%; in assay [3] it was 3.52%.
